Where “and” joins values, the source holds several entries; their conditions need not be identical. Identical values can stand only once. More than one record can exist for a structure, and the calls need not agree. Calls of active or inactive are those of the source. How the source made its calls: active means hit-call score of the fitted dose curve at least 0.9, where 1 is the maximum; inactive means score below 0.9.
The molecules below were run on Cytochrome P450 2C19 (Homo sapiens) (UniProt P33261) (assay: LTEA_HepaRG_CYP2C19: Life Technologies and Expression Analysis (LTEA) Assay for CYP2C19 using HepaRG (AID 2283482)). Details: mRNA level, 48 h; actives raise or lower the signal.
Protocol: LTEA_HepaRG is a cell based, multiplexed-readout assay that uses HepaRG, a human liver cell line, with measurements taken at 48 hours after chemical dosing on a 96-well plate.LTEA_HepaRG_CYP2C19 is one of 102 assay component(s) measured in the LTEA HepaRG cell culture assay. It is a marker of NR mediated metabolism.Data from the assay component LTEA_HepaRG_CYP2C19 was analyzed into 1 endpoint. This assay endpoint, LTEA_HepaRG_CYP2C19, was analyzed with bidirectional fitting relative to DMSO as the negative control and baseline of activity. Using a type of inducible reporter, measures of mRNA induction for gain or loss-of-signal activity can be used to understand regulation of transcription factor activity. To generalize the intended target to other relatable targets, this assay endpoint is annotated to the cyp intended target family, where the subfamily is xenobiotic metabolism.
A total of 1060 chemcials from the ToxCast library were tested in eight-point concentration-response experiments. Cell culture and cytotoxicity assays were conducted at Thermo Fisher Scientific's Custom Services facility (Madison, WI). A single lot of human HepaRG cells (Thermo Fisher Scientific, Frederick, MD) was used for the cell culture experiments. 96-well format collagen type I coated plates of human HepaRG cells were prepared using established methods. Briefly, cryopreserved HepaRG cells were thawed, plated at a density of approximately 100,000 cells/well in HepaRG Thaw, Plate, and General Purpose media (HPRG770, Thermo Fisher Scientific), and incubated for 48 hours. 0.5% DMSO was selected as vehicle control to balance the requisite need of DMSO in HepaRG cultures to maintain differentiation (for example, baseline metabolism, proportions of hepatocytes vs. cholangiocytes), while enabling further hepatic receptor pathway activation (for example, PXR and CAR) in response to chemical exposure. 48 hours after plating, the culture medium was replaced with HepaRG Serum-Free Incudtion Media. Cells were exposed to each test chemical in duplicate and maintained in CO2 incubators for another 48 hours. Chemical plates were thawed to room temperature and 200x concentrations of treatment groups were prepared. 8-point conentration-reponse curves were made with the highest exposure at 100 uM, followed by half-log dilutions, all in 0.5% DMSO. Each test plate contained variouse controls, induction positive controls (1mM phenobarbital), cytotoxicity positive controls ([…] aflatoxin B1), vehicle controls (0.5% DMSO), and total lysis controls (0.5% DMSO). Cell morphology images were taken using an Essen IncuCyte FLR automated microscope, with six 96-well plates imaged in about 24 minutes. Images were captured and exported and JPEG files. Spent culture media was transfered to black-well plates for the LDH assay, and remaining media was sorted at -80 C for later use. Cells were treated with RLT buffer and frozen until shipped for gene expression analysis. Total RNA was isolated from the cell suspension in 75 uL of Buffer RLT (Qiagen, Germantown, MD 20874) by Quintiles/Expression Analysis (Durham, NC) using a custom isolation procedure. Total RNA from each plate well was transferred to a preamplification plate. Fluidigm's 96.96 Dynamic ArrayTM (Fluidigm, Amsterdam, the Netherlands) technology was used for gene expression analyses by quantitative reverse transcription polymerase chain reaction (qRT-PCR, performed by Quintiles/Expression Analysis, Durham, NC)89. Standard TaqManTM Assays (Applied Biosystems/ThermoFisher Scientific, Foster City, CA) were used to assess the expression of 93 genes selected based on their selectivity and sensitivity to important hepatic receptors known to be modulated by environmental chemicals; importance in human hepatocyte functionality; and hepatotoxicity. […]

Sequence of Cytochrome P450 2C19 (Homo sapiens) (P33261 whole entry, looked up): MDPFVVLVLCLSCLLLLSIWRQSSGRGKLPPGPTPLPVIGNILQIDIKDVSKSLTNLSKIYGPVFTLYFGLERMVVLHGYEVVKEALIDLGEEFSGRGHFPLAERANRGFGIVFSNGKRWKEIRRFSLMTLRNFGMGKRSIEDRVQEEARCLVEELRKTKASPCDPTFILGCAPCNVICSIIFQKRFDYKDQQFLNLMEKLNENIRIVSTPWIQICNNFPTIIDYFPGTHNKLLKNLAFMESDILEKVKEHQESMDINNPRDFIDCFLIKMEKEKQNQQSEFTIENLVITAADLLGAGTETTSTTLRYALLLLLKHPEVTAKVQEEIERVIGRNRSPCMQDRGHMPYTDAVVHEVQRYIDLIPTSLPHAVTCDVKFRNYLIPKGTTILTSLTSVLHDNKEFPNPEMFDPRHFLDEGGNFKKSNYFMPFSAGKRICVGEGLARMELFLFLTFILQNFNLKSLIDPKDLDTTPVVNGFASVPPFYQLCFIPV

SMILES | outcome | AC50
CCCN(CCC)C(=O)SCC | inactive | –
COC(=O)c1ccccc1C(=O)O | inactive | –
CC(=O)[C@H]1CC[C@H]2[C@@H]3CCC4=CC(=O)CC[C@]4(C)[C@H]3CC[C@]12C | – | 39.6 µM (active)
c1ccc2[nH]c(-c3cscn3)nc2c1 | – | 28.6 µM (active)
CCN(Cc1c(F)cccc1Cl)c1c([N+](=O)[O-])cc(C(F)(F)F)cc1[N+](=O)[O-] | – | 12.9 µM (active)
Cc1nn(C)c(Oc2ccccc2)c1C=NOCc1ccc(C(=O)OC(C)(C)C)cc1 | – | 29.2 µM (active)
CC(C)(c1ccc(O)cc1)c1ccc(O)cc1 | inactive | 37.1 µM (active)
CCCCOC(=O)[C@@H](C)Oc1ccc(Oc2ccc(C(F)(F)F)cn2)cc1 | inactive | –
CCCCC(CC)COC(=O)c1ccccc1C(=O)O (stereo not given) | inactive | –
S=C(S)NCCNC(=S)S.[Mn+2].[S-]C([S-])=NCCN=C([S-])[S-].[Zn+2] | – | 1.4 µM (active) and 1.55 µM (active)
CC1(C)C(C=C(Cl)Cl)C1C(=O)OCc1cccc(Oc2ccccc2)c1 (stereo not given) | inactive | –
CCNc1nc(N)nc(Cl)n1 | – | 6.65 µM (active)
O=C(c1ccccc1)C1CCCCC1 | inactive | –
CCCCOCCOCCOCc1cc2c(cc1CCC)OCO2 | – | 5.73 µM (active)
CCOC(=O)C(C)Oc1ccc(Oc2nc3ccc(Cl)cc3o2)cc1 (stereo not given) | – | 14 µM (active)
c1ccc(Nc2ccccc2)cc1 | inactive | –
O=C(O)C1(C(=O)Nc2ccc(Cl)cc2Cl)CC1 | – | 76.5 µM (active)
CCC(C)OC(=O)N1CCCCC1CCO (stereo not given) | – | 50 µM (active)
CCCCOC(=O)C(C)Oc1ccc(Oc2ccc(C(F)(F)F)cn2)cc1 (stereo not given) | inactive | –
COC(=O)c1ccc(I)cc1S(=O)(=O)NC(=O)Nc1nc(C)nc(OC)n1 | inactive | –

SMILES | outcome | AC50
O=C(O)c1ccccc1 | inactive | –
CC(C)(C)[C@@H](O)[C@@H](Cc1ccc(Cl)cc1)n1cncn1 | – | 7.33 µM (active)
CCSC(=O)N(CC(C)C)CC(C)C | inactive | –
CCCCCOC(=O)COc1cc(N2C(=O)C3=C(CCCC3)C2=O)c(F)cc1Cl | inactive | –
OB(O)O | inactive | –
S=C([S-])NCCNC(=S)[S-].[Mn+2] | – | 4.61 µM (active)
CC(C)CCCCCCc1ccc(O)cc1 | inactive | –
C=CCOC(Cn1ccnc1)c1ccc(Cl)cc1Cl (stereo not given) | – | 34.3 µM (active)
C[C@]12CC[C@@H]3c4ccc(O)cc4C[C@@H](CCCCCCCCCS(=O)CCCC(F)(F)C(F)(F)F)[C@H]3[C@@H]1CC[C@@H]2O (stereo not given in full) | – | 26 µM (active)
COC(=O)CSc1cc(N=c2sc(=O)n3n2CCCC3)c(F)cc1Cl | – | 24 µM (active)
CCCOC(=O)c1ccc(C(=O)OCCC)nc1 | inactive | –
CCOC(=O)NCCOc1ccc(Oc2ccccc2)cc1 | – | 81.6 µM (active)
COCCO | inactive | –
N[C@@H](Cc1cc(I)c(Oc2ccc(O)c(I)c2)c(I)c1)C(=O)O | – | 61.6 µM (active)
CCCN(CCC)c1c([N+](=O)[O-])cc(C(F)(F)F)c(N)c1[N+](=O)[O-] | – | 5.41 µM (active)
N#CSCSc1nc2ccccc2s1 | inactive | –
CCN(CC)C(=O)c1cccc(C)c1 | – | 12.9 µM (active)
CCOC(=O)COc1cc(-n2ncc(C(F)(F)F)c(C)c2=O)c(F)cc1Cl | inactive | –
COc1c(Cl)ccc(Cl)c1C(=O)O | inactive | –

From PubChem BioAssay (EPA / NIEHS)
